Measurements: ChEMBL document CHEMBL3988442, “University of Dundee, Small-Polar-MMV Screening Library” (2021)
Screen size: about 48,000 compounds; about 13,000 (27%) showed an effect of 50% or more. The list shows a part of the results.

test system: Wolbachia pipientis; assay: Anti-Wolbachia Cell-Based Screen; assay type: functional; design: scale not given: in the data most compounds retested in dose-response had high values; conditions: 5 µM

SMILES | Percent Effect
CSCCC(=O)N1CCN(CC(C)O)CC1 (stereo not drawn) | -18.5%
Cc1nnc(C(C)N2CCN(Cc3ccc4c(c3)OCO4)CC2)o1 (stereo not drawn) | 12.94%
COc1ncccc1NC(=O)N1CCC(CNC(C)=O)CC1 | 2.478%
CN(C)C1CCN(C(=O)c2ccnn2-c2ccc3ccccn23)CC1.O=C(O)C(F)(F)F | 64.37%
O=C(C1CCC1)N1C(CN2CCOCC2)[C@]2(O)CC[C@H]1CC2 (stereo partly drawn) | 92.68%
Cc1ccccc1C(=O)N1CCC2(CCC(C(=O)NCC3CC3)O2)CC1 (stereo not drawn) | 104%
CCN1CCC2(C1)CN(S(=O)(=O)c1cn(C)cn1)C2.O=C(O)C(F)(F)F.O=C(O)C(F)(F)F | 110.7%
O=C(Cc1ccccc1F)N1CCCCC1c1ccn2ccnc2n1 (stereo not drawn) | 125%
O=C(O)C(F)(F)F.O=C(c1cocn1)N1C[C@@H]2CN(Cc3ccco3)CCO[C@@H]2C1 | -2.402%
O=C(NCCn1cnnc1C1CC1)c1c(O)cc(F)cc1F | 120%
CCn1ccnc1CN1CCCN(C(=O)c2cnc(C)cn2)CC1 | 120.4%
Cc1cccc(-c2ccc(C(=O)NCCN3CCOCC3)c(=O)[nH]2)c1 | 3.561%
CCCn1nc(C)c(CN2CC3(CCOC3)CCC2=O)c1C (stereo not drawn) | -15.65%
CCSc1cc(C(=O)NC(C)c2cccc(N3CCOC3=O)c2)ccn1 (stereo not drawn) | -4.217%
COc1cccc(N2CCN(C(=O)C(OC)c3ccccc3)CC2=O)c1 (stereo not drawn) | 13.04%
CS(=O)(=O)NC[C@]12COC[C@H]1CN(CC1CCC1)C2.O=C(O)C(F)(F)F | 92.98%
CCOCCN1CCN(c2ccc(C#N)cn2)CC1CC (stereo not drawn) | 137.2%
Cc1ccsc1[C@@H]1CCN(C(=O)CCC(=O)c2ccccc2)C[C@H]1O | -8.391%
COc1ccc(N2CCC(N(C)C(C)C(=O)N(C)C)CC2)cc1 (stereo not drawn) | 7.179%
CCC(CC)NC(=O)c1ncn2c1CN(CC)S(=O)(=O)c1ccccc1-2.O=C(O)C(F)(F)F | 4.599%
COCC1CN(C(=O)N2CCCC2)Cc2cnn(CC3CCCC3)c21 (stereo not drawn) | 9.026%
CCOc1cccc(CNc2ccccc2C(=O)OC)c1O | 0.1063%
Nc1nc(CCCNC(=O)C2CCCN(Cc3ccco3)C2)cs1 (stereo not drawn) | 11.5%
CNC(=O)Cc1ccc(-n2ccnc2-c2ccc(C(=O)O)s2)cc1 | -11.42%

SMILES | Percent Effect
CC(C)(C)C(=O)N1CCCC1c1nccnc1Cl (stereo not drawn) | 155.8%
CC1(C)CNC(=O)c2nc(-c3nnn[nH]3)[nH]c2C1 | 23.12%
Cc1ncsc1CCN(C)C(=O)c1c(O)cccc1O | -0.9599%
Cc1noc(NS(=O)(=O)c2ccc(Cl)s2)c1C | -16.85%
OCCCNc1cccc(COC2CCCCC2)c1 | 117.5%
NC(=O)CC1CCN(S(=O)(=O)c2cnn(-c3ccccc3)c2)CC1 | 23.91%
COC(C(=O)N1CCN(c2cccc(Cl)c2)C(=O)C1)c1ccccc1 (stereo not drawn) | -8.872%
NC(=O)C1CCN(C(=O)NCc2ccc3c(c2)OCCO3)CC1 | 2.129%
O=C(C1CCC1)N1CCN(Cc2ccc(F)cc2)[C@H]2CS(=O)(=O)C[C@H]21 | 11.26%
O=C(NCCC1=CCCCC1)c1cc(-c2ccc(O)cc2)n[nH]1 | 12.27%
Cc1ccc(N2CCCN(C(=O)C3(C#N)CCCCC3)CC2)nn1 | 12.99%
O=C(O)C(F)(F)F.O=C1N(CC2CC2)CCC12CCN(CC1CC1)CC2 | 11.64%
Cn1cnc2c1C(COCC1CCOCC1)CN(Cc1ccccn1)C2.O=C(O)C(F)(F)F.O=C(O)C(F)(F)F.O=C(O)C(F)(F)F (stereo not drawn) | -22.25%
CC(C)C1CN(c2cnccn2)CCC(=O)N1Cc1ccc(F)cc1 (stereo not drawn) | -0.3567%
CCC(C)NC(=O)CCNC(=O)c1c[nH]cc1-c1cccc(OC)c1 (stereo not drawn) | -21.59%
O=C(c1nc(N2CCCC2)ncc1Cl)N1CCN(Cc2ccsc2)CC1 | 11.05%
CS(=O)(=O)N1CCC2(CC1)CC(NCC1CC1)c1ccccc12.O=C(O)C(F)(F)F (stereo not drawn) | 107.6%
CCC(=O)N1CCN(C(=O)NC2CCc3ccccc3C2)CC1 (stereo not drawn) | -5.895%
c1cc(-c2ccn(CCN3CCCC3)n2)cc(-c2nccs2)c1 | -3.86%
Cn1ccc2c(-c3nccc(N)n3)ccnc21 | -30.17%
CC(C)(NCc1cccc(C(N)=O)c1)c1ccc2c(c1)OCO2 | 2.76%
CNc1nc(C)cc(NCc2cc(C)cc3c(C)c(C)[nH]c23)n1 | -6.475%
CNC(=O)C1Cn2ccnc2C2(CCN(CCF)CC2)O1 (stereo not drawn) | 3.54%
CC(C)NC(=O)C1CN(C(=O)c2ccc(F)cc2)CC12CCOCC2 (stereo not drawn) | 19.27%

SMILES | Percent Effect
CS(=O)(=O)N1CC[C@H]2C[C@@H](C(=O)N3CCOCC3)O[C@@H]2C1 | -11.49%
C[C@H]1C[C@H]2CN(C(=O)C3=CCCC3)CC[C@H]2O1 | -4.42%
Cc1ccc(CN2C[C@@H]3CCCO[C@@H]3[C@H](NS(C)(=O)=O)C2)o1.O=C(O)C(F)(F)F | -4.883%
COCCn1ccc(NCc2scnc2C)n1 | 1.852%
Cc1cc(C)n(CC2CCCN2C(=O)Cc2cn3ccsc3n2)n1 (stereo not drawn) | 5.291%
N#Cc1ccc(C(=O)N2CCCC3(C=Cc4ccccc4O3)CC2)cn1 (stereo not drawn) | 6.705%
COCc1ncc(CN(CCN(C)C)Cc2ccc(C)s2)cn1 | -7.942%
CCS(=O)(=O)N1CCC2(CC1)CC1(CCN(CCOC)CC1)C(=O)N2C.O=C(O)C(F)(F)F | -5.19%
CCc1cc(CN2CCC(CCC(=O)Nc3ccccc3Cl)CC2)on1 | 3.381%
Cc1ccnc(C(NC(=O)c2ncoc2C)C2CC2)n1 (stereo not drawn) | -4.451%
Cc1cc(C2CCCN(C(=O)c3ccc(C)[nH]c3=O)C2)n[nH]1 (stereo not drawn) | 8.066%
Cc1cnc(C)c(N2CCN(Cc3ccc(C)c(C)c3)CC2)n1 | -24.43%
CN(C)CCNc1cc(-c2ncccc2O)c2cc[nH]c2n1 | 15.75%
CCS(=O)(=O)N1CCCn2c(nc(CN3CCCC3)cc2=O)C1 | 124.6%
CC(c1ncc(C(C)(C)C)o1)N1CCN(c2ccncc2)CC1 (stereo not drawn) | -9.491%
CN1CCCC(CCC(=O)N2CCc3sc(C(=O)N(C)C)cc3C2)C1 (stereo not drawn) | -22.79%
Cc1oc(C)c(C(=O)NCc2ccccc2S(=O)(=O)N(C)C)c1C | -1.431%
CC(C)n1cc(C(=O)N2Cc3ccccc3OC3(CCOCC3)C2)cn1 | -9.745%
c1cc(-c2ccc3c(c2)CCC32CCNCC2)ccn1 | -7.075%
CC(C)Cc1nnc2sc(-c3cc(C(C)C)n[nH]3)nn12 | 131.5%
Cc1cc(C)n(CC(=O)N2CCC(c3nc(C)no3)CC2)n1 | -3.198%
CCCNc1ncc(-c2cc(C3CC3)nc(N)c2C#N)cn1 | 97.87%
Cc1ccc(CS(=O)(=O)Cc2nc(N)nc(N(C)C)n2)cc1 | 10.59%
CCN(Cc1c(C)nn(C)c1C)C(=O)C1COc2ccccc2C1 (stereo not drawn) | -5.134%

SMILES | Percent Effect
CC(C)(C)OC(=O)NC(C)(C)c1noc(CSc2nncs2)n1 | 7.03%
O=C1Nc2ccccc2CN(CC2CC2)C12CCNC2 (stereo not drawn) | 99.74%
Cn1ccnc1CN1CCCN(C(=O)c2ccc3[nH]cnc3c2)CC1 | 100.5%
O=C(Cc1ccc2c(c1)CCCC2)NCCc1ccccn1 | 0.3571%
Cc1cc(C)nc(N2CCC(c3cccc(CCC(=O)O)n3)CC2)n1 | 80.96%
Cc1nc(C)c(C(=O)NCCNC(=O)Cc2ccccc2)s1 | 4.586%
CCN1CCC(CNC(=O)C(c2ccccc2F)N(C)C)(N(C)C)CC1 (stereo not drawn) | 4.874%
N#CCCCS(=O)(=O)N1CCCC1CC(=O)c1cccs1 (stereo not drawn) | -18.29%
Cc1ccc(N2CCCN(C(=O)CC3C=CCC3)CC2)nn1 (stereo not drawn) | 107%
Cn1ccnc1CCNS(=O)(=O)c1cccc(Br)c1 | 11.32%
CCc1noc(CS(=O)(=O)CC(=O)N2c3ccccc3CC2C)n1 (stereo not drawn) | 1.089%
CCc1cc(N2CCCNCC2)n2nc(C)c(C)c2n1 | 3.882%
CC(C)[C@H](C)NC1CCN(c2ccc(-c3cscn3)cc2)CC1 | -7.145%
CC(C)C(=O)N1CCC(NC2CCSCC2)C1 (stereo not drawn) | -5.859%
OC1(CN2CCCCC2)CCN(c2cccc(C(F)(F)F)n2)C1 (stereo not drawn) | 110.2%
Cc1nonc1CN(C)Cc1cnn(-c2ccc(Cl)cc2)c1 | 133.6%
NC(=O)CN1CCCC(c2cncc(Nc3ncccn3)n2)C1 (stereo not drawn) | 117.4%
O=C1NCC2(CCCN(C(=O)c3ccc4c(c3)OCCO4)CC2)O1 (stereo not drawn) | 12.75%
O=C(C1=CCCC1)N1C[C@@H]2COC[C@]2(COCC2CC2)C1 | 119%
NC(=O)N1CC(OCc2cccc3ccccc23)C1 | -8.487%
c1cnnc(N2CCCC2CNCc2cc[nH]n2)c1 (stereo not drawn) | 6.061%
